Assay outcomes as filed in PubChem BioAssay.
Compounds with a hit are over-represented: about 27% of the library has one in this group of screens.
Cav32 inh – blocks human Cav3.2 T-type calcium channel. O95180. AID 449739. Cav3.2-expressing cells, Fluo-4 calcium fluorescence FDSS; hits give low values. B-score at 10 µM. 4% of 100,000 active;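 active = single-dose well whose peak fluorescence ratio is a statistical outlier from its plate by either plate-standardised score or position-corrected B-score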
CYP2C19 inhib – human CYP2C19 inhibition; AID 778; P33261; inhibition, % at 5 µM; 21% of 96,000 active; CYP2C19 Supersomes, luciferin-H EGE luminescence, 30 min;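 active = CYP2C19 inhibition above a set limit at 5 µM in the primary screen, cut at about 50% in these data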;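 note: plate controls were negative control wells for no effect and 2.5 mM tranylcypromine positive control for full effect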
CYP2C9 activ – activators of human CYP2C9; AID 1024; 1.4% of 96,000 active; activation factor at 5 µM; P11712; recombinant CYP2C9, luciferin-H conversion, luminescence; hits give high values; factor 1 = untreated enzyme, 0 = blocked;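 active = activation factor of 2 or more for CYP2C9 at a 5 µM dose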;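 note: 0 = sulfaphenazole-blocked wells and 1 = vehicle-only wells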
CYP2C19 act – activators of human cytochrome P450 2C19; P33261; recombinant CYP2C19, luciferin-H EGE luminescence; hits give high values; 0 = fully inhibited enzyme, 1 = untreated enzyme; activation factor at 5 µM; 96,000 tested, under 10 active; AID 1025;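 active = activation factor of at least 2 at 5 µM in the primary screen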;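 note: 0 = wells with 2.5 mM tranylcypromine and 1 = vehicle-only wells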
CYP2C9 inhib – human CYP2C9 inhibition; inhibition, % at 5 µM; 20% of 96,000 active; CYP2C9 Supersomes, luciferin-H conversion, luminescence; P11712;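 active = blocking of liver enzyme CYP2C9 beyond about 50% at 5 µM, limit read from the data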
* = called active by the depositor; . = no result given.

SMILES | Cav32 inh | CYP2C19 inhib | CYP2C9 activ | CYP2C19 act | CYP2C9 inhib
COc1ccc(-c2noc(CCN3C(=O)c4ccccc4C3=O)n2)cc1OC | 1.2 | 22 | 0.9 | 0.8 | 12
Cc1[nH]c2ccccc2c1C(=O)COC(=O)C1CC(=O)N(Cc2ccco2)C1 (stereo not drawn) | 0.047 | 56* | 0.9 | 0.4 | 11
Cn1c(=O)c2c(ncn2CC(=O)Nc2cc(Cl)c(Cl)cc2Cl)n(C)c1=O | . | 6 | 0.9 | 0.9 | 7
Cc1ccnc(N2CCC(C(=O)Nc3nnc(C)s3)CC2)n1 | 0.95 | 5 | 1.1 | 1 | -5
Brc1cccc(-c2nnc3sc(CN4CCCCC4)cn23)c1 | -0.52 | 37 | 0.5 | 0.6 | 50*
CCN(CC)C(=O)CSc1nc2ccccc2c(=O)n1-c1ccccc1OC | 1.6 | 19 | 0.5 | 0.8 | 53*
COC(=O)C1=C(O)/C(=C\c2ccc(O)c(OC)c2)N=C1C | -0.6 | 15 | 0.8 | 0.8 | 23
CN(C)S(=O)(=O)N1CCN(C(=O)c2ccccc2)CC1 | 0.16 | 44 | 1 | 0.6 | -2
O=C(CSCc1ccccc1Cl)N1CCN(c2ccccn2)CC1 | -0.52 | 87* | 0.2 | 0.1 | 85*
CCN(C(=O)C1CCN(S(=O)(=O)c2cccc3nonc23)CC1)c1ccccc1 | 0.51 | 18 | 0.7 | 0.8 | 26
COc1ccc(NC(=O)C2CCC(C)(C(=O)O)C2(C)C)cc1 (stereo not drawn) | -0.028 | -9 | 1 | 1.1 | 2
Cc1csc(CCc2nc(C)cs2)n1 | 0.077 | 16 | 0.9 | 0.8 | 9
O=C(O)C1C2C=CC(C3CC23)C1C(=O)NCCc1ccccc1 (stereo not drawn) | -0.41 | 42 | 0.9 | 0.6 | 10
CC1=C(C(=O)NC(C)C)C2(CCC(C)CC2)OC1=O (stereo not drawn) | 0.18 | . | . | . | .
CN(c1ccc(C(=O)N2CCCCC2)cc1)S(=O)(=O)c1ccccc1 | 0.32 | 13 | 0.8 | 0.9 | 23
COc1ccc(CSc2nnc(Cc3sc(-c4ccccc4)nc3-c3ccccc3)o2)cc1 | -5.2* | 6 | 0.3 | 0.9 | 67*
Nc1ccc2oc(=O)c3ccccc3c2c1 | . | 59* | 0.8 | 0.4 | 24
Cc1ccc(Br)cc1S(=O)(=O)N1CCN(c2ccccc2)CC1 | -1.1 | 64* | 0.8 | 0.4 | 18
O=C(O)c1cccc(N2C(=O)c3cccnc3C2=O)c1 | 0.077 | -5 | 0.8 | 1 | 21
O=C(Nc1nc(-c2ccc(Cl)s2)cs1)c1ccccc1 | -0.44 | -6 | 1.1 | 1.1 | -7
CCOC(=O)c1ccc(NS(=O)(=O)c2ccc3c(c2)CCCN3C(C)=O)cc1 | 0.38 | 11 | 0.3 | 0.9 | 72*
CCc1[nH]nc2c1C(c1ccncc1)C(C#N)=C(N)O2 (stereo not drawn) | 0.13 | 59* | 0.3 | 0.4 | 69*
CCOC(=O)Cn1nc(C)c(-c2ccccc2)c1N | 0.74 | 34 | 1 | 0.7 | 3
CCOc1ccccc1-c1nc(SCC(=O)O)n[nH]1 | -0.19 | -11 | 1.1 | 1.1 | -11
CCOc1ccc(CCNC(=O)C2CCCN(S(=O)(=O)c3c(C)n[nH]c3C)C2)cc1OCC (stereo not drawn) | 0.61 | 29 | 0.6 | 0.7 | 40
SMILES | Cav32 inh | CYP2C19 inhib | CYP2C9 activ | CYP2C19 act | CYP2C9 inhib
Cc1nnc(NC(=O)CSc2nnc(-c3ccoc3C)n2CC(C)C)s1 | -0.0086 | 41 | 0.5 | 0.6 | 46
c1ccc2c(Nc3nnc(-c4ccncc4)s3)cccc2c1 | 0.027 | 96* | 0.1 | 0 | 90*
CS(=O)(=O)c1cc([N+](=O)[O-])c(Sc2nc3ccccc3[nH]2)c([N+](=O)[O-])c1 | 0.41 | 69* | 0.9 | 0.3 | 12
COC(=O)CC1COc2ccccc2N1C(=O)c1ccc(OC)cc1 (stereo not drawn) | 1.4 | 62* | 0.5 | 0.4 | 48
Cc1ccc(S(=O)(=O)NCCC(=O)O)cc1 | 0.017 | 2 | 1.2 | 1 | -21
O=C(CSC1=NS(=O)(=O)c2ccccc21)Nc1ccccc1 | -1.6 | 53* | 0.7 | 0.5 | 32
CCOc1cccc(OCCCCn2ccnc2)c1 | 0.1 | 99* | 0.1 | 0 | 89*
COC(=O)c1cc(NS(=O)(=O)c2ccc(N3CCCCC3)c([N+](=O)[O-])c2)cc(C(=O)OC)c1 | -0.004 | 10 | 0.8 | 0.9 | 22
Cc1ccc(NC(=O)C2C(c3ccccc3)C2(Cl)Cl)c(C)c1 (stereo not drawn) | -0.038 | 97* | 0.5 | 0 | 52*
Cc1[nH]nc2nc3c(c(OC(=O)c4ccccc4)c12)c(=O)n(C)c(=O)n3C | . | -16 | 0.7 | 1.2 | 34
